An excerpt weighted towards active compounds, which were near 2.8% of everything screened.
IDE cell inh: cellular human IDE inhibition. P14735. HEK cells, FAbetaB cleavage, fluorescence polarization. inhibition, % at 5.59 µM. hit rate 0.41% among 320,000. AID 434962;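 active = percent inhibition above the average of all tested compounds plus 3 SD, set per screening campaign, cut at about 16% in these data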;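 also: IDE supplied by intact live HEK cells; FP after avidin binding of uncleaved biotin substrate so inhibition keeps polarization high; 0% = DMSO wells and 100% = 60 µM reference IDE inhibitor Ii1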
PP1 inh: counter-screen for PP5 inhibitors: inhibitors of human PP1-alpha. inhibition, % at 6.7 µM. hit rate 0.9% among 320,000. purified PP1alpha, OMFP fluorescence;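 active = inhibition above the mean inhibition of all tested compounds plus 3 SD, computed separately for each screening campaign, cut at about 15% in these data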
SKKanGAS inh: SKKanGAS growth inhibition | hit rate 1.3% among 300,000 | S. pyogenes SKKanGAS, kanamycin growth, BacTiter-Glo, 6 h | inhibition, % at 7.5 µM | AID 1662;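 active = mean replicate score, as percent of positive control median, at least 50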;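 also: strain carries kanamycin resistance gene driven by streptokinase promoter and grows in 40 µg/ml kanamycin; loss of luminescence reflects streptokinase promoter inhibition or plain growth inhibition; 0% = median of DMSO wells and 100% = positive control at its reference dose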
PP5 inh: PP5 (human) phosphatase inhibition; AID 1987; purified PP5c, OMFP substrate fluorescence; hit rate 0.18% among 320,000; P53041; inhibition, % at 6.7 µM;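 active = inhibition above the campaign's mean inhibition across all tested compounds plus 3 SD, cut at about 9.5% in these data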;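 also: 0% = DMSO only and 100% = 100 µM cantharidin control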
Target sequence (P53041 whole entry, looked up): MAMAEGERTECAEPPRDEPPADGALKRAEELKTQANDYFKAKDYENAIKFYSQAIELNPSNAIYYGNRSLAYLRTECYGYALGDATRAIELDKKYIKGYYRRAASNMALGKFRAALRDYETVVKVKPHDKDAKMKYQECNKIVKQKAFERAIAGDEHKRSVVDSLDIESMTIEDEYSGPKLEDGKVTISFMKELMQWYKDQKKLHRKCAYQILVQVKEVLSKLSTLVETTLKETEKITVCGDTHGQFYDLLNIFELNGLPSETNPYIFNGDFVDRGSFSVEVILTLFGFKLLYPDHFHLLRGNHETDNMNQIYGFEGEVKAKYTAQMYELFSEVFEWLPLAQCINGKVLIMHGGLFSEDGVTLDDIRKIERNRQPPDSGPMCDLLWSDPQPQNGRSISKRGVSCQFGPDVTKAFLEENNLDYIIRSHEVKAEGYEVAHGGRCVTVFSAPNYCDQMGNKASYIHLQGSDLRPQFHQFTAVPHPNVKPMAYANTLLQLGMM
Granule exo inh: blocks lytic granule exocytosis; TALL-104 LAMP-1 surface exposure, flow cytometry; cells stimulated with thapsigargin and PMA; inhibition, % at 10 µM; hit rate 0.66% among 360,000;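 active = inhibition above about 55%, limit read from the data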
IDE cell activ: activators of human insulin-degrading enzyme in cells; hit rate 0.073% among 340,000; AID 493087; activation, % at 5.96 µM; HEK cells, FAbeta-B cleavage, fluorescence polarization; 0% vehicle, 100% cell-free pure enzyme wells; P14735;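 active = activation above the mean of all tested compounds plus 3 SD, set per screening campaign, cut at about 17% in these data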
* = called active by the depositor.

CCOC(=O)COc1ccc2ccccc2c1/C=C/[N+](=O)[O-] was read as IDE cell inh 10, PP1 inh -1, SKKanGAS inh 11, PP5 inh -1, Granule exo inh 5 and IDE cell activ -8.
For COc1c(C(=O)NNC(=O)c2ccccc2Cl)csc1Br the results were IDE cell inh 2, PP1 inh -3, SKKanGAS inh -2, PP5 inh -2, Granule exo inh -8 and IDE cell activ -1.
Screening Oc1[nH]c2ccc(Br)cc2c1N=NC(=S)NCC1CCCO1 (centres undefined) returned IDE cell inh -4, PP1 inh 5, SKKanGAS inh 81*, PP5 inh -1, Granule exo inh 11 and IDE cell activ 5.
Screening O=C(NNC(=S)NC(=O)C12CC3CC(CC(C3)C1)C2)c1ccncc1 returned IDE cell inh -8, PP1 inh 2, SKKanGAS inh 108*, PP5 inh 1, Granule exo inh 0 and IDE cell activ 4.
For O=C(N/N=C/c1ccc(F)cc1)c1c(O)c2ccccc2[nH]c1=O the results were IDE cell inh 4, PP1 inh -7, SKKanGAS inh 94*, PP5 inh -1, Granule exo inh 2 and IDE cell activ 0.
`CN(C)c1ccnc(N(Cc2ccccc2)Cc2ccccc2)c1C#N` gave IDE cell inh -6, PP1 inh 0, SKKanGAS inh 26, PP5 inh 2, Granule exo inh -3 and IDE cell activ -6.
CCC(=Cc1ccccc1O)c1ccncc1 was read as Granule exo inh -1 and IDE cell activ 6.
For N=C1N(/N=C/c2ccccc2)C(=Nc2ccccc2)C(=S)N1c1ccccc1 the results were IDE cell inh -1, PP1 inh 5, SKKanGAS inh 22, PP5 inh 0, Granule exo inh -3 and IDE cell activ 2.
Screening CN1CCN(c2c(F)cc3c(=O)c(C(=O)O)cn4c3c2OCN4C)CC1 returned IDE cell inh 1, PP1 inh -3, SKKanGAS inh 104*, PP5 inh 1, Granule exo inh 2 and IDE cell activ 3.
Screening COc1ccc(Cc2c(C(C)(C)C)nc3c(C)cc(Br)cn23)c(C)c1 returned Granule exo inh 7.
`Cc1cc(/C=C2/SC(=S)N(c3ccc([N+](=O)[O-])cc3)C2=O)c(C)n1-c1cccnc1` gave IDE cell inh 0, PP1 inh -3, SKKanGAS inh 18, PP5 inh -2, Granule exo inh 58* and IDE cell activ 1.
Screening CC(=O)c1ccc(Oc2ccc(C(C)=O)cc2)cc1 returned IDE cell inh 12, PP1 inh 0, SKKanGAS inh -3, PP5 inh -6, Granule exo inh 1 and IDE cell activ -2.
`O=S(=O)(NCCSc1ccccn1)c1ccc(Br)cc1` gave IDE cell inh 4, PP1 inh 6, SKKanGAS inh 2, PP5 inh 2, Granule exo inh 2 and IDE cell activ 1.
Cc1ccccc1C(=O)Nc1ccc(N(C)C)c2ccccc12 was read as IDE cell inh -3, PP1 inh -2, SKKanGAS inh 0, PP5 inh 2, Granule exo inh -5 and IDE cell activ 1.
CC(C)(C)OC(=O)NCCCCCNC(=O)c1[nH]cnc1C(=O)N[C@@H](Cc1ccccc1)C(=O)OC(C)(C)C was read as IDE cell inh 7, Granule exo inh 26 and IDE cell activ 8.
`CCC(CC)C1=NN2C(=N)/C(=C\c3cc(C)n(-c4cccc(C)c4)c3C)C(=O)N=C2S1` gave IDE cell inh 5, PP1 inh -2, SKKanGAS inh 86*, PP5 inh 3, Granule exo inh -1 and IDE cell activ -1.
`O=C1N=C(N2CCN(c3ccccc3)CC2)S/C1=C/c1cccs1` gave IDE cell inh 1, PP1 inh 0, SKKanGAS inh 10, PP5 inh 2, Granule exo inh -3 and IDE cell activ -1.
Screening CCC(CC)c1nnc(NC(=O)c2ccc3ccccc3n2)s1 returned IDE cell inh 3, PP1 inh 2, SKKanGAS inh 79*, PP5 inh 1, Granule exo inh 4 and IDE cell activ -5.
CC(=O)OC[C@]1(OC(C)=O)C[C@@]23CC[C@H]4[C@@](C)(CCC[C@@]4(C)C(=O)O)[C@@H]2CC[C@@H]1C3 was read as IDE cell inh -1, PP1 inh 3, SKKanGAS inh 6, PP5 inh 1, Granule exo inh -6 and IDE cell activ 1.
Screening COc1ccc(NC(=O)CN(Cc2ccco2)Cc2ccco2)cc1S(=O)(=O)N1CCCCC1 returned IDE cell inh -3, PP1 inh 1, PP5 inh 2, Granule exo inh 1 and IDE cell activ -1.
For C[n+]1c2cc(N)ccc2cc2ccc(N)cc21 the results were Granule exo inh -1 and IDE cell activ 39*.
Screening CC(=O)N1CCC(C(=O)OCc2ccccc2F)(c2ccccc2)CC1 returned IDE cell inh 3, PP1 inh 0, SKKanGAS inh 1, PP5 inh 0, Granule exo inh 35 and IDE cell activ -5.
For Cc1ccc(SCc2nc3ccccc3n2CC(=O)Nc2c(C)cccc2C)cc1 the results were IDE cell inh -2, PP1 inh 16*, SKKanGAS inh -2, PP5 inh 1, Granule exo inh 9 and IDE cell activ -1.
Screening Cc1nn2c(NCc3ccccn3)cc(C(C)(C)C)nc2c1-c1ccccc1 returned IDE cell inh -1, PP1 inh -4, SKKanGAS inh 97*, PP5 inh 3, Granule exo inh 19 and IDE cell activ 0.
CN(C)c1ccc(Cc2cc3c(O)ccc(O)c3cc(Cc3ccc(N(C)C)cc3)c2=O)cc1 was read as Granule exo inh 104* and IDE cell activ -28.
For O=C(Oc1c(CN2CCOCC2)cc(Cl)c2cccnc12)c1cccs1 the results were IDE cell inh 0, PP1 inh 1, SKKanGAS inh -1, PP5 inh 0, Granule exo inh 2 and IDE cell activ -4.
NC(=S)NC(c1ccccc1)c1ccncc1 (centres undefined) was read as IDE cell inh 2, PP1 inh -5, SKKanGAS inh 0, PP5 inh 0, Granule exo inh 2 and IDE cell activ 2.
`COc1ccc(/C=C/C(=O)NC(=S)NNC(=O)c2cc(OC)c(OC)c(OC)c2)cc1OC` gave IDE cell inh 6, PP1 inh -1, SKKanGAS inh 89*, PP5 inh 2 and Granule exo inh 6.
For COC(=O)c1cc(OC(=O)CCc2ccc(OC)c(OC)c2)cc(C(=O)OC)c1 the results were IDE cell inh -2, PP1 inh 1, SKKanGAS inh 4, PP5 inh -2, Granule exo inh 2 and IDE cell activ 4.
